# Laboratory results taken from the supplement of paper PMC11417369.
# Over roughly 25,000 sequences, “ln(normalized median fluorescence intensity)” has its median near 9.3; the highest 2% begin near 10. This excerpt belongs to a sample that is enriched for the highest values.
# Tested on: PF3D7_0420300 AP2 domain 1 (GST-tagged)
# Assay: gcPBM binding intensity (ln(normalized median fluorescence intensity)); higher = stronger DNA binding
# How it was run: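 Probes on an Agilent 4 × 180k array were primer-extended, double-stranded and 36 bp long, taken from intergenic genomic regions, with negative controls added. GST-tagged P. falciparum DNA-binding domains from E. coli, about 25 μg on average, were applied to the array for 1 h in 1× PBS containing 1% milk, 0.2 mg/ml BSA, 0.5% salmon testes DNA and 0.03% Triton X-100. Binding intensity, obtained after Alexa488 anti-GST antibody detection and a 488 nm scan, is the highest Masliner-normalised natural-log median intensity across replicate spots of either probe orientation.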
row,Sequence,gcPBM binding intensity (ln)
1,TATATATATTTATGCACACAAAATATATTATATAAT [CACACA_site5955],9.27
2,TATAATCATATTAAGGGTACATATGTGTAAATATTT [XGTACX_site6018],9.23
3,ATTTAACATATAAAATGTACATATATATATATATTT [XGTACX_site2525],9.25
4,AGAAAAAAACAACATGCACACGCACCCACAAAAAAA [CACACA_site7908],9.71
5,AAATAAAGGAAATAAAAAGAAACCAATTTCGAATAT [CACACA_negctrl_site953],9.57
6,TATTAATACGGACACACACACACACTAGATAAAATA [CACACA_site4295],10.2
7,TACATACATAAACACACACACACATATATATATATA [CACACA_site8953],10.1
8,TATAAGAGAATATATACACACAAAAATATATACAGT [CACACA_site1668],9.89
9,ATATATTTTATTCCTATATATATATATATATATATA [GTGCAC_negctrl_site556],9.27
10,ATATATATATAGTGCACACTTAAGAATATAAAGAGG [CACACA_site1151],9.45
11,TATATATATATACCAACACACATACATATATATATA [CACACA_site8530],9.68
12,AGCAAATACAAACACACACACACATATACATATATA [CACACA_site3497],10.2
13,ACATATTCATATGGAAGTACGATAATGTAGTCATAT [XGTACX_site7080],9.37
14,GTTAATATACATAAACGTACAGAATTATTATGAGTT [XGTACX_site5185],9.13
15,TAAATACAGACATATACACACATATATATATATATA [CACACA_site4382],9.28
16,TATATATATATACATACATGCATATATATATATATA [TGCATGCA_site513],9
17,TATAAATATACAAACACACATACAAACATATATATA [CACACA_site1120],9.91
18,TTTTTATGAATTCTTTTGTTAATAATAATATGTTGT [TGCATGCA_negctrl_site198],9.19
19,AAATAAATAATATGTAAACACACAAAAAATAAAAAT [CACACA_site8307],9.72
20,ATATAATAAAATGACACACGCATATATATATATATA [CACACA_site2789],9.33
21,TGAGATAACAAAAGTTGTACTTTTTTTTTTTTTTTT [XGTACX_site3004],8.89
22,ATGTGATGTTATATATGTACTTATTTTTTAATAAGG [XGTACX_site1786],9.25
23,AAGAATATTTTTTTCTGTACATATAATTTATATACG [XGTACX_site5801],9.13
